SNCA expr inh: inhibitors of alpha-synuclein (SNCA) gene expression; hit rate 0.17% among 140,000; Potency, µM (highest dose often 57.2 µM), most hits filed as inhibitors; HEK-293 SNCA-luciferase knock-in, luminescence, 24 h; AID 1671194; note: nearly all actives have a fitted effect of over 45% in size
NIH3T3 tox: cytotoxic compounds in NIH 3T3 cells; NIH 3T3 viability, CellTiter-Glo ATP luminescence, 48-72 h; Potency, µM (series often up to 96.7 µM), actives largely listed as inhibitors; hit rate 4.3% among 94,000; AID 1345082; note: nearly all actives have a fitted effect of over 55% in size
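Mouse fibroblast NIH 3T3 cells, 400 per well, received compound via pintool and were incubated for 48 or 72 hr prior to CellTiter-Glo ATP luminescence measurement.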
Luciferase inh: Photinus pyralis luciferase inhibition | hit rate 2.5% among 76,000 | Potency, µM (series often up to 115 µM), actives largely listed as inhibitors | AID 1347043 | P08659 | purified P. pyralis luciferase, luminescence, biochemical; note: nearly all actives have a fitted effect of over 65% in size
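Purified 10nM P. pyralis luciferase with 10uM D-luciferin and 10uM ATP in 50mM Tris acetate pH 7.5, 10mM Mg acetate, 0.01% Tween-20, 0.05% BSA. qHTS titration; luminescence read by CCD imager.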
HEK293 tox: HEK 293 cell cytotoxicity. Potency, µM (titrated, usually from 115 µM), actives largely listed as inhibitors. AID 1345083. hit rate 6.6% among 94,000. HEK 293 viability, ATP luminescence (CellTiter-Glo), 48-72 h; note: nearly all actives have a fitted effect of over 60% in size
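Luminescence from cellular ATP, measured with CellTiter-Glo, indicates HEK 293 viability. Cells plated at 250 cells/well are treated with compound for 48 or 72 hr at 37 degree Celsius before reagent addition.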
HEK293 viab: counter-screen for SNCA expression inhibitors: cell viability; HEK-293-SNCA-luc viability, GF-AFC fluorescence, 24 h; hit rate 0.12% among 150,000; Potency, µM (titrated, usually from 57.1 µM), most hits filed as cytotoxic; note: nearly all actives have a fitted effect of over 30% in size
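Cytotoxicity counterscreen: after 24 h compound treatment of genome-edited SNCA-luciferase HEK-293 cells, live-cell protease substrate GF-AFC read by fluorescence after 30 min; activity scaled between DMSO (0%) and medium-only (-100%), curves Hill-fitted.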
NPR1 antag: blocks ANP-stimulated signaling of human Npr1 receptor; P16066; HEK293 hNpr1 GloSensor cGMP, ANP-stimulated luminescence; Potency, µM (highest dose often 46.3 µM), most hits filed as inhibitors; hit rate 1.6% among 76,000; AID 1347048; calls by dose curve; note: nearly all actives have a fitted effect of over 60% in size
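HEK293 cells stably expressing human Npr1 and cGMP GloSensor pGS-40F, loaded 2 h with 2% GloSensor reagent, given compound 30 min at room temperature. Luminescence read before and 20 min after 0.1 nM hNppA.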
Of the large screens only hits and unclear results are named; the others gave an inactive call. Compounds with a hit are over-represented: about 7.4% of the library has one in this group of screens. Unless noted, calls come from the whole dose curve; as a rule, active = well fitted curve in the direction sought with a large enough effect; inconclusive = small, poorly fitted or top-dose-only effect, or another doubt; inactive = no such curve, though single readings can be large; an effect the other way counts as inactive or inconclusive.

Cc1ccc(CNC(=O)N2CCc3nc(-c4ccccc4)[nH]c3C2)cc1	NIH3T3 tox inconclusive, HEK293 tox inconclusive (no result: Luciferase inh, NPR1 antag)
CCc1cc(=O)n(CC(=O)N2CCN(c3ccc(F)cc3)CC2)c(N2CCOCC2)n1	NIH3T3 tox inconclusive, HEK293 tox 25.1µM
COc1ccccc1C(=O)N1CCN(CCn2nc3n(c2=O)CCCC3)CC1	none (no result: SNCA expr inh, Luciferase inh, HEK293 viab, NPR1 antag)
COc1ccc(C(=O)N2CCC(Oc3ccc(-c4noc(C5CC5)n4)cc3)C2)cn1 (stereo unspecified)	NIH3T3 tox inconclusive, HEK293 tox 35µM (no result: Luciferase inh, NPR1 antag)
Cc1noc2c(-c3cccc(O)c3)cc(-c3cccs3)nc12	NIH3T3 tox 39.8µM, HEK293 tox 70.8µM
CC(C)C[C@@H]1N[C@H](C(=O)NCCN(C)C)Cc2cn(Cc3ccncc3)c3cccc1c23	SNCA expr inh inconclusive, NIH3T3 tox 28.2µM, HEK293 tox 39.8µM
COCCn1c(C)nnc1-c1cc(-c2ccc(OC)c(OC)c2)ccn1	NIH3T3 tox 89µM
COc1cccc(-c2cc(C3CCN(C(=O)Nc4ccccc4OC)CC3)[nH]n2)c1	NIH3T3 tox inconclusive, HEK293 tox 31.6µM
O=C1CCC2(CNC(=O)NCCc3ccccc3)CCCC=C2N1 (stereo unspecified)	none (no result: Luciferase inh, NPR1 antag)
Cc1ccc(-c2cn3c(n2)CO[C@@H](CNC(=O)c2ccccc2)C3)cc1	Luciferase inh inconclusive, HEK293 tox inconclusive
CCOCCNc1ncnc2c1CN(c1cccc(C)c1)C(=O)CN2C	none (no result: Luciferase inh, NPR1 antag)
COc1ccc(-c2cn3c(n2)CO[C@@H](CNCc2nccn2C)C3)cc1	Luciferase inh inconclusive
COc1cccc(-c2ccnc(-c3nnc(C)n3Cc3ccccc3)c2)c1	NIH3T3 tox 79µM, HEK293 tox inconclusive
COc1ccccc1-c1nc2nccc(-c3ccc4c(c3)OCCCO4)n2n1	NIH3T3 tox inconclusive, Luciferase inh inconclusive, HEK293 tox 17.8µM
COc1ccccc1-c1cn2c(n1)CO[C@@H](CNCc1ccc(F)c(F)c1)C2	NIH3T3 tox inconclusive, HEK293 tox inconclusive
CC(C)c1nc(-c2ccc(OC3CCN(C(=O)C4(c5ccccc5)CC4)C3)cc2)no1 (stereo unspecified)	NIH3T3 tox inconclusive, HEK293 tox 45µM, NPR1 antag inconclusive
CC(=O)N1CCN(c2nc3c(s2)CC(C(=O)NCc2cccc(Cl)c2)CC3)CC1 (stereo unspecified)	HEK293 tox inconclusive
COc1ccccc1-c1ccc(CN2CCCCC2C(=O)NCCc2ccccc2)cc1 (stereo unspecified)	SNCA expr inh inconclusive, NIH3T3 tox 40µM, HEK293 tox 40µM (no result: Luciferase inh, NPR1 antag)
CNC(=O)[C@H]1C[C@]2(CCCCN(CCO)C2=O)N(C(=O)NCc2ccccc2)[C@H]1c1ccccc1	NIH3T3 tox inconclusive (no result: SNCA expr inh, Luciferase inh, HEK293 viab, NPR1 antag)
Cc1cc2cc(-c3c(C)noc3C)nc(Nc3ccccc3)c2o1	NIH3T3 tox 31.6µM, HEK293 tox inconclusive
COc1ccccc1-c1cc2c(nc1OC)nc(CC1CC1)n2C	NIH3T3 tox inconclusive, HEK293 tox inconclusive
Cc1ccc(Nc2ccnc(N3CCC(C(=O)N4CCN(c5ncccn5)CC4)CC3)n2)cc1	NIH3T3 tox 35.5µM, HEK293 tox 17.8µM (no result: Luciferase inh, NPR1 antag)
O=C(c1ccccc1Cl)N1CCC(C(=O)N2CCCC(c3nc4ncccc4[nH]3)C2)CC1 (stereo unspecified)	none (no result: Luciferase inh, NPR1 antag)
CCc1ccc(CN2CCC(C(=O)Nc3ccc(Oc4cccnc4)cc3)CC2)o1	SNCA expr inh inconclusive, NIH3T3 tox inconclusive, HEK293 tox inconclusive, NPR1 antag inconclusive
Cc1noc2c(NC3CCN(C)CC3)cc(-c3ccc(Cl)cc3)nc12	NIH3T3 tox 10µM, HEK293 tox 35.5µM
CC(C)CN(C/C=C/c1ccccc1)C(=O)C1CC2(CCNCC2)CN1 (stereo unspecified)	NIH3T3 tox inconclusive, HEK293 tox inconclusive
COc1ccccc1CC(=O)N1CCC2(CC1)N=C(c1ccc(Cl)cc1)NO2	NIH3T3 tox inconclusive, HEK293 tox 45µM, NPR1 antag inconclusive
COc1ccc(CC(=O)Nc2ccc3c(c2)CN(CCOc2ccccc2)C(=O)C(C)O3)cc1 (stereo unspecified)	NIH3T3 tox inconclusive, HEK293 tox 45µM
COc1ccc(N2CCN(c3ncnc4c3cnn4-c3ccc(F)cc3)CC2)cc1	none (no result: NIH3T3 tox, Luciferase inh, HEK293 tox, NPR1 antag)
O=C(c1ccc(F)cc1)N1CCN(CCn2nc3n(c2=O)CCCC3)CC1	none (no result: SNCA expr inh, Luciferase inh, HEK293 viab, NPR1 antag)
O=C(c1coc(COc2ccc(F)cc2Cl)n1)N1CCCCO1	Luciferase inh 35µM, HEK293 tox inconclusive
O=C(O)[C@H]1C[C@]2(CCCCNC2=O)N(C(=O)CCc2ccccc2)[C@H]1c1ccco1	NIH3T3 tox inconclusive (no result: SNCA expr inh, Luciferase inh, HEK293 viab, NPR1 antag)
COc1ccccc1-c1cc2c(ccn2C)c(C(=O)NCCc2cnc[nH]2)n1	NIH3T3 tox inconclusive, HEK293 tox inconclusive
COc1ccc(-c2[nH]nc3ncc(C(=O)NCc4ccc(F)cc4)nc23)c(C)c1	SNCA expr inh inconclusive, NIH3T3 tox 22µM, HEK293 tox 32µM, HEK293 viab inconclusive
COc1ccc(C2(C(=O)N(C)Cc3ccc(OC(F)(F)F)cc3)CCOCC2)cc1	NIH3T3 tox inconclusive, HEK293 tox 50µM (no result: Luciferase inh, NPR1 antag)
CCN1C(=O)C2(CCN(S(=O)(=O)Cc3ccc(Cl)cc3)CC2)c2ccccc21	NIH3T3 tox 25.1µM, HEK293 tox 35.5µM
Cc1ccc(C(=O)N2CCN(C(=O)c3nc4cccnc4n(CC(C)C)c3=O)CC2)cc1	none (no result: Luciferase inh, NPR1 antag)
O=C(NCc1ccccc1F)C1c2ccccc2C(=O)N(Cc2ccccc2)C12CCCC2 (stereo unspecified)	NIH3T3 tox inconclusive, HEK293 tox inconclusive
CC(C)CNC(=O)c1ccc2nnc(C3CCCC3)n2c1	none (no result: Luciferase inh, NPR1 antag)
CC(C)C(=O)Nc1cc(C2CC2)nn1C	none (no result: Luciferase inh, NPR1 antag)
CCCNC(=O)N1CC(Oc2cccc(-c3nc(-c4ccccc4)no3)c2)C1	HEK293 tox 28µM
O=C1CCN(CC(O)Cc2ccccc2)c2ccc(F)cc2CN1Cc1ccccc1 (stereo unspecified)	NIH3T3 tox inconclusive, HEK293 tox 31.6µM (no result: SNCA expr inh, Luciferase inh, HEK293 viab, NPR1 antag)
